In the library only some 1.4% were active in any assay of this set; here they are far more common.
LEDGF integ inh = blocks HIV-1 LEDGF/p75-dependent DNA integration | AID 743269 | TR-FRET IN-LEDGF/p75 DNA integration, Eu/Cy5 | inhibition, % at 3.7 µM | hit rate 0.64% among 370,000;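 active means inhibition above the screen-wide mean plus 3 SD, cut at about 13% in these data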;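 further: signal is the Cy5 over europium emission ratio at 671 and 618 nm; 0% = plate median of compound wells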
UHRF1 MBD2 ctr = UHRF1 methyl-DNA binding inhibition | inhibition, % at 4.4 µM | Q96T88 | UHRF1 binding to methylated oligo, TR-FRET | hit rate 0.75% among 370,000 | AID 687016; in the data active means inhibition above about 21%;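 further: UHRF1 SRA domain binding a hemimethylated CpG hairpin DNA probe; 0% = median of test compound wells and 100% = reference inhibitor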
Casp6 inh = blocks human caspase-6 cleavage activity | P55212 | purified caspase-6, Z-VEID-R110 cleavage fluorescence | inhibition, % at 12.5 µM | hit rate 0.53% among 350,000 | AID 686996;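 active means mean inhibition across replicates at least about 35%, with every replicate also reaching that limit, limit read from the data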;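 further: 0% = median of neutral control wells and 100% = no fluorescence left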
MBD2 DNA inh = MBD2-methylated oligo binding inhibition | Q9UBB5 | TR-FRET, MBD2 binding to methylated oligonucleotide | inhibition, % at 4.4 µM | hit rate 0.31% among 370,000; in the data active means inhibition above about 13%
Target sequence (Q9UBB5 whole entry, looked up): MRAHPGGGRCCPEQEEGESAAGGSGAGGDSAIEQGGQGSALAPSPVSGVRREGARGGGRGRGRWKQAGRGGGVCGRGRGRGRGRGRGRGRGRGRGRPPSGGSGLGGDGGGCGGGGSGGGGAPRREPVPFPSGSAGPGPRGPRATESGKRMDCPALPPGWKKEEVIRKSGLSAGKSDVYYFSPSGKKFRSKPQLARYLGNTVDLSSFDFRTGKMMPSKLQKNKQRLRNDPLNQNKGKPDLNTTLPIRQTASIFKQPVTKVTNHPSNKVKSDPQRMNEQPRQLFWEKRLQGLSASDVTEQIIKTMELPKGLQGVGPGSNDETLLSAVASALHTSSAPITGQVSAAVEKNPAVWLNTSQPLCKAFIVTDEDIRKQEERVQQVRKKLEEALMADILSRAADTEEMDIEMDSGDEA
* marks the source's active call; other numbers are inactive results; . = no result shown.

SMILES	LEDGF integ inh	UHRF1 MBD2 ctr	Casp6 inh	MBD2 DNA inh
Cc1c(C#N)c(O)[nH]c(=O)c1N=Nc1ccc(S(N)(=O)=O)cc1	6	-31	44*	-19
CC(C)NC(=O)Nc1ccc2c(c1)CC(=O)N([C@@H](C)CO)C[C@H](C)[C@@H](CN(C)C(=O)Nc1cccc3ccccc13)O2	.	.	3	.
O=C(N/N=C/c1ccoc1)c1cc(O)cc(O)c1	8	28*	74*	5
CS(=O)(=O)N(CC(=O)Nc1ccc(S(=O)(=O)N2CCCC2)cc1)c1cccc(F)c1	1	28*	-1	6
CSc1ccccc1OCc1cc(C(=O)N2CCc3c(Cl)cccc3C2)no1	-3	-1	64*	1
COc1cccc(/C=N/Nc2nnc3c(n2)[nH]c2ccccc23)c1OC	-2	-6	4	-7
CN(C)CCNC(=O)c1ccccc1-c1ccccc1	-3	-2	.	0
C[C@@H]1CN([C@H](C)CO)C(=O)Cc2cc(NC(=O)CCCCCC(=O)Nc3ccccc3N)ccc2O[C@H]1CN(C)S(=O)(=O)c1ccccc1	.	.	-5	.
NC(=O)Cn1c(=O)n(Cc2ccco2)c(=O)c2c3c(sc21)CCCCC3	6	21*	.	4
CCOc1cc2c(C#N)c(N3CCCC3)nc(N)c2c(N)n1	1	-5	15	-3
ONC(=Nc1ccc(Cl)cc1)c1ccc(Cl)cc1	4	2	.	2
Cc1ccc(NC(=S)NCC2CCCO2)cc1C (configuration not stated)	2	0	.	0
CCOC(=O)Cc1nnc(NC(=O)C(CC)Sc2nncn2C)s1 (configuration not stated)	-2	-1	-2	2
COc1cc2c(cc1OC)C(C(=O)N(C)Cc1ccccc1)C(c1cccnc1)N(C)C2=O (configuration not stated)	3	38*	2	3
C/C(=N\NC(=O)c1ccccc1O)C1CC1	1	-2	42*	-2
O=C(/C=C/c1ccc2c(c1)OCO2)c1cccnc1	-3	-1	.	4
CO[C@@H]1CN(C)C(=O)c2ccc(NC(=O)C3CCCCC3)cc2OC[C@H](C)N(C)C[C@@H]1C	.	.	-6	.
C[C@@H]1CCCCO[C@@H](CN(C)C(=O)Nc2ccccc2)[C@H](C)CN([C@@H](C)CO)C(=O)c2cc(NS(=O)(=O)c3cccs3)ccc2O1	.	.	1	.
C=CCCC1CN(CC=C)S(=O)(=O)c2c(F)cccc2O1 (configuration not stated)	1	22*	1	8
CCCC#Cc1ccc2c(c1)O[C@@H](CN(C)C(=O)COC)[C@@H](C)CN([C@@H](C)CO)S2(=O)=O	.	.	3	.
COC1C=CC(CNC(=O)c2cc3c(=O)n4cccc(C)c4nc3n2C)(OC)O1 (configuration not stated)	1	69*	-3	2
COc1ccc2c(c1)c(=O)oc1cc(OCC(=O)NC3CC3)ccc12	-2	2	.	-4
CC(=O)NC1C(=O)N(CCN2CCOCC2)c2ccc(F)cc21 (configuration not stated)	9	0	52*	-4
COC(=O)C1CN(C2CC2)CCS(=O)(=O)N1Cc1cn(Cc2ccc(OC)cc2)nn1 (configuration not stated)	-3	3	.	0
Cc1ccccc1S(=O)(=O)Cc1ccc(C(=O)NCc2ccc(F)cc2)o1	-1	4	-1	-1
SMILES	LEDGF integ inh	UHRF1 MBD2 ctr	Casp6 inh	MBD2 DNA inh
CC(NC(=O)c1ccc(CS(=O)(=O)c2cccc(C(F)(F)F)c2)o1)c1ccc2c(c1)OCCO2 (configuration not stated)	-5	42*	.	2
CCCCOC(=O)Nc1ccc(S(=O)(=O)Nc2onc(C)c2C)cc1	-3	21*	2	-2
CS(=O)(=O)N1CCN(c2ccccc2NC(=O)c2cccc3ccccc23)CC1	2	-1	.	-2
O=C(C[C@@H]1C[C@H]2c3cc(NC(=O)Nc4ccccc4)ccc3O[C@H]2[C@H](CO)O1)NCCN1CCCCC1	.	.	-2	.
COCC(=O)N(C)C[C@@H]1Oc2ncc(C#Cc3cccnc3)cc2C(=O)N([C@@H](C)CO)C[C@H]1C	.	.	0	.
CN(C)CCNC(=O)c1cccc2nc3c(ccc4ccccc43)nc12	-1	-33	-27	31*
CCCOc1cc2c(C#N)c(N3CCCC3)nc(N)c2c(N)n1	-2	-15	39*	-5
C[C@@H]1CN([C@H](C)CO)C(=O)c2cc(NC(=O)c3ccncc3)ccc2O[C@@H]1CN(C)Cc1ccc(Cl)c(Cl)c1	.	.	-1	.
O=C(NC1CCCC1)c1n[nH]c2ccccc12	-2	45*	-3	-5

Source: PubChem
